Activity calls are given as the source filed them.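 The calls were made as follows, unless noted: active = fluorescence slope after compound addition differing from the mean of all screened samples at 99.7% confidence, in either direction; inactive = the rest.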
How the values were obtained:
[1] = inhibitors of TNFa-induced NFkB p65 translocation, primary screen, imaging, HUVEC, MLSMR starter and 10KST1 sets (AID 438;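 active = inhibition above 20% together with a positive visual image hit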;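 also: compound added about 3h40 before a 20 min TNFalpha stimulation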;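 as to inhibition: signal is the nuclear over cytoplasmic p65 intensity ratio per well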); conditions: HUVEC TNFa-induced p65 nuclear translocation; cell count: measured here: nuclei count (cytotoxicity indicator), at 2.08 µM; inhibition: at 2 µM, stronger effect = higher value, 0% TNFa-plus-vehicle, 100% no-TNFa wells
[2] = inhibitors of mutant huntingtin aggregation, primary screen, imaging, exon1htt(103Q)mCFP cells, high-content imaging (AID 483;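 active = visual image review flags a hit and inhibition of aggregation exceeds 20%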;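 also: compound exposure lasted 3 days before fixation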;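 as to nuclei count: percent of the per-plate median nuclei count of sample wells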); conditions: exon1htt(103Q)mCFP cell line, aggregate imaging, at 2 µM; inhibition of aggregation: stronger effect = higher value; nuclei count: measured here: cell count, toxicity
[3] = inhibitors of E-selectin induction by TNFa, primary screen, imaging, HUVEC, immunofluorescence, MLSMR starter and 10KST1 sets (AID 487;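 active = visually confirmed hit in the image check and inhibition above 20%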;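 as to inhibition: signal is fraction of cell area covered by stained E-selectin grains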;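 as to nuclei count: 100% = median nuclei count of all wells on the same plate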); conditions: HUVEC TNFalpha-induced E-selectin immunofluorescence imaging, at 2 µM; inhibition: stronger effect = higher value; nuclei count: measured here: cell number, toxicity
[4] = target: Voltage-gated potassium channel subunit beta-2 (Rattus norvegicus) (UniProt P62483); test: KvBeta enzyme negative modulators, primary screen, biochemical, NADPH fluorescence (AID 622;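 active = fluorescence slope higher than the sample average by over 3 SD, cut at about -0.22 in these data, passing the limit was not always enough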;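 also: slope of raw intensity against log time taken from 70 to 1610 s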); conditions: recombinant KvBeta, 4-cyanobenzaldehyde reduction, at 10 µM, stronger effect = higher value
[5] = target: Voltage-gated potassium channel subunit beta-2 (Rattus norvegicus) (UniProt P62483); test: KvBeta positive modulators, primary screen, biochemical, NADPH fluorescence (AID 623;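 active = NADPH fluorescence slope more negative than the mean of all samples by about 3 SD, 99.7% confidence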;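 also: fluorescence intensity change per second fitted from 20 to 320 s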); conditions: Recombinant KvBeta, NADPH fluorescence decrease slope, 10 min; at 10 µM; stronger effect = lower value
[6] = target: Alpha-2C adrenergic receptor (Homo sapiens) (UniProt P18825); test: modulators of alpha2C/GIRK thallium flux, primary screen, cell-based, HEK293 alpha2C/GIRK1/2 (AID 624); conditions: thallium flux BTC fluorescence, at 10 µM, actives lie on both sides;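 also: slope of fluorescence ratio to pre-addition baseline per second over 15 to 24 s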
[7] = inhibitors of Sendai virus-induced IRF3 signaling, primary screen, TLR/RLR signaling modifier project, cell-based, Sendai virus stimulus, luciferase, 10K MLSCN set (AID 602276;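 active = inhibition at or above 50% at 10 µM; inactive = inhibition below 50%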;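 also: firefly luciferase from ISG56 promoter only with Renilla not read in this screen; 0% = Sendai virus plus DMSO and 100% = medium plus DMSO without virus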); conditions: HEK293 RL24 IRF3 luciferase reporter, at 10 µM, stronger effect = higher value
[8] = inhibitors of poly I:C-induced TLR3 signaling, primary screen, cell-based, poly I:C stimulus, luciferase, 10K MLSCN set (AID 602277;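 active = inhibition of the reporter signal at or above 50%; inactive = inhibition below 50%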); conditions: HEK293-TLR3 RL24 IRF3 luciferase reporter, at 10 µM, stronger effect = higher value

Alpha-2C adrenergic receptor (Homo sapiens), sequence (P18825 whole entry, looked up): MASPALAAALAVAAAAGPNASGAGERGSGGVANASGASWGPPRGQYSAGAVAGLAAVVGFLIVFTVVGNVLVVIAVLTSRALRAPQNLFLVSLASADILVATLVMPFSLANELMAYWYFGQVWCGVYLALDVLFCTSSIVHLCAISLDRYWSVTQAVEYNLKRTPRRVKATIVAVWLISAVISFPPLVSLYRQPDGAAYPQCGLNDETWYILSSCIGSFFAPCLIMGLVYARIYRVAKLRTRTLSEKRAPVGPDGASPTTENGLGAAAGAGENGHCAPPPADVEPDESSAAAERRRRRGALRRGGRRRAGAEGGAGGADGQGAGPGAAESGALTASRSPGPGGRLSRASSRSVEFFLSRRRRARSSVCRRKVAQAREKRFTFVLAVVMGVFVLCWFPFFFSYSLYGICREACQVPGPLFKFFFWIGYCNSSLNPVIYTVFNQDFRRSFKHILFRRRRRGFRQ
Voltage-gated potassium channel subunit beta-2 (Rattus norvegicus), sequence (P62483 whole entry, looked up): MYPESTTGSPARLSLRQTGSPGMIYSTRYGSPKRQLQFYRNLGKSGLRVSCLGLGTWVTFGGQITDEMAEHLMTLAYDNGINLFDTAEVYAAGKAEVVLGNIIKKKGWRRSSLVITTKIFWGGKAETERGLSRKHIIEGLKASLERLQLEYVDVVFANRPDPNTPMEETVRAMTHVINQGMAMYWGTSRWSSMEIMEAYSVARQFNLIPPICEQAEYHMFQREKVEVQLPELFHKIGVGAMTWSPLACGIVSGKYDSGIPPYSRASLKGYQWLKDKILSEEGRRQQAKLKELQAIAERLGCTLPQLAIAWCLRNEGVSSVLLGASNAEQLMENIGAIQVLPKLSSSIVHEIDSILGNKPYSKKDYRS

SMILES	cell count [1]	inhibition [1]	inhibition of aggregation [2]	nuclei count [2] [%]	inhibition [3]	nuclei count [3] [%]	fluorescence slope [4]	NADPH fluorescence slope [5]	slope [6]	inhibition [7]	inhibition [8]
O=C(NCc1ccco1)c1csc(Nc2ccccc2Cl)n1	484	-6.2% (inactive)	-0.3% (inactive)	118	-144% (inactive)	233	-0.503 (inactive)	-3.4e-05 (inactive)	0.0062 (inactive)	-50.5% (inactive)	-12.9% (inactive)
COC(=O)c1cnc2c(C(F)(F)F)cccc2c1OC	595	-8.5% (inactive)	-5% (inactive)	61.8	-64.2% (inactive)	84.8	-0.605 (inactive)	6.9e-06 (inactive)	0.0043 (inactive)	9.38% (inactive)	10.1% (inactive)
O=C(CCSc1nccn1Cc1ccccc1)N1CCOCC1	447	-6.8% (inactive)	-9.1% (inactive)	93.1	-7.8% (inactive)	80.8	-0.524 (inactive)	-5.2e-05 (inactive)	0.00524 (inactive)	1.9% (inactive)	-9.28% (inactive)
CCCCOCCCNC(=O)c1ccccc1OCC	365	8.5% (inactive)	0.7% (inactive)	111	33.7% (inactive)	116	-0.317 (inactive)	-6.3e-05 (inactive)	0.00615 (inactive)	11.1% (inactive)	7.39% (inactive)
Nn1c(SCc2csc(-c3ccccc3)n2)nnc1-c1cccs1	387	-14% (inactive)	-10.8% (inactive)	93.3	-37.9% (inactive)	116	-0.454 (inactive)	-7.1e-06 (inactive)	0.00728 (inactive)	31% (inactive)	30.9% (inactive)
COCCn1c(CN2CCN(c3cccc(Cl)c3)CC2)nc2c1c(=O)n(C)c(=O)n2C	712	-6.3% (inactive)	5.4% (inactive)	99.5	-24.9% (inactive)	120	-0.582 (inactive)	-4e-05 (inactive)	0.00601 (inactive)	12.7% (inactive)	15.3% (inactive)
C=CCNC(=O)CN(c1cccc(Br)c1)S(C)(=O)=O	322	-0.5% (inactive)	13.9% (inactive)	95.4	21.4% (inactive)	115	-0.509 (inactive)	2.5e-05 (inactive)	0.00557 (inactive)	8.3% (inactive)	14.4% (inactive)
CC(NCc1ccco1)C(=O)N1CCc2ccccc2C1 (stereo not drawn)	705	-49% (inactive)	6.5% (inactive)	105	27% (inactive)	108	-0.48 (inactive)	-0.000253 (inactive)	0.00559 (inactive)	-8.88% (inactive)	1.37% (inactive)
COC(=O)c1[nH]c2c(c1C)C(=O)CC(c1cc(OC)ccc1OC)C2 (stereo not drawn)	546	-4.2% (inactive)	30.2% (inactive)	81	-36.2% (inactive)	114	-0.573 (inactive)	-1.2e-05 (inactive)	0.00652 (inactive)	38.3% (inactive)	21.5% (inactive)
Cc1nc2c(C(=O)O)cnn2c(C)c1Cc1ccccc1F	606	-12.2% (inactive)	11.2% (inactive)	77.3	-44.9% (inactive)	105	-0.406 (inactive)	4.6e-06 (inactive)	0.00393 (inactive)	-2.88% (inactive)	-3.96% (inactive)
Cn1c(=O)c2c(nc3sccn32)n(C)c1=O	463	12.5% (inactive)	5.1% (inactive)	100	29.8% (inactive)	108	-0.455 (inactive)	7.5e-05 (inactive)	0.00599 (inactive)	9.58% (inactive)	23.1% (inactive)
O=C(c1ccc2nc(N3CCCCC3)sc2c1)N1CCN(c2ccccn2)CC1	669	-0.8% (inactive)	-24.8% (inactive)	99.9	5% (inactive)	118	-0.589 (inactive)	5.6e-06 (inactive)	0.00632 (inactive)	-4.41% (inactive)	3.71% (inactive)
CCOc1cc(S(=O)(=O)NCc2ccc3c(c2)OCO3)ccc1F	266	1.8% (inactive)	-4.1% (inactive)	98.6	-32.5% (inactive)	103	-0.407 (inactive)	-3.8e-05 (inactive)	0.00471 (inactive)	15.3% (inactive)	9.83% (inactive)
CC(C)(C)NC(=O)NC(=O)COc1ccccc1C#N	432	-28.2% (inactive)	-6.3% (inactive)	108	-27% (inactive)	139	-0.591 (inactive)	8.6e-06 (inactive)	0.0068 (inactive)	2.8% (inactive)	-67.2% (inactive)
COc1ccc(S(=O)(=O)N2CCOCC2)cc1C(=O)Nc1cc(C)on1	225	1.1% (inactive)	-3.3% (inactive)	96.6	38.6% (inactive)	76.9	-0.436 (inactive)	-3.9e-05 (inactive)	0.00355 (inactive)	-8.66% (inactive)	12.5% (inactive)
COc1ccc(C(=O)N(CCN2CCOCC2)CC(=O)NC2CCCC2)cc1OC	402	0.5% (inactive)	-20.8% (inactive)	108	-41.4% (inactive)	109	-0.597 (inactive)	-5.3e-05 (inactive)	0.00354 (inactive)	-8.79% (inactive)	-6.82% (inactive)
CC(=O)N1CCc2cc(Br)cc(S(=O)(=O)NCCCN3CCCC(C)C3)c21 (stereo not drawn)	379	0.3% (inactive)	-1.8% (inactive)	104	-170% (inactive)	96	-0.47 (inactive)	1.8e-05 (inactive)	0.00613 (inactive)	-7.41% (inactive)	12.2% (inactive)
Cn1c2ccccc2c2ncn(CCCN3CCOCC3)c(=O)c21	715	-0.6% (inactive)	-15.1% (inactive)	94	5.6% (inactive)	113	-0.383 (inactive)	2e-05 (inactive)	0.00539 (inactive)	5.16% (inactive)	23.7% (inactive)
COc1ccc(-c2cc3c(=O)n(CC(=O)NC4CCN(Cc5ccccc5)CC4)ncn3n2)cc1	296	2.8% (inactive)	0.5% (inactive)	91.9	2.5% (inactive)	90.8	-0.404 (inactive)	-4.1e-05 (inactive)	0.00479 (inactive)	-14.7% (inactive)	-13.3% (inactive)
Cc1nc2scc(-c3ccco3)c2c(=O)n1/N=C/N(C)C	453	-4.8% (inactive)	-22.8% (inactive)	86.6	-35.6% (inactive)	116	-0.342 (inactive)	-6.4e-05 (inactive)	0.00533 (inactive)	-2.39% (inactive)	3.07% (inactive)
COc1ccc2c(c1)C(C)=CC(C)(C)N2C(=O)CSc1nnc(-c2ccc(C)cc2)o1	362	12.5% (inactive)	8.3% (inactive)	106	14.4% (inactive)	117	-0.451 (inactive)	4.8e-05 (inactive)	0.00352 (inactive)	-7.74% (inactive)	17.4% (inactive)
CCCC(NC(=O)c1ccccc1)c1nc2ccccc2n1Cc1ccc(C(=O)OC)o1 (stereo not drawn)	722	5.5% (inactive)	7.1% (inactive)	105	-91.8% (inactive)	119	-0.372 (inactive)	-3.2e-06 (inactive)	0.00315 (inactive)	0.936% (inactive)	16.6% (inactive)
Cc1cc(C)nc(N(C#N)CC(=O)N2CCC(C(N)=O)CC2)n1	553	-16.4% (inactive)	12.3% (inactive)	98.2	21.6% (inactive)	98.4	-0.489 (inactive)	1.8e-05 (inactive)	0.00455 (inactive)	14.2% (inactive)	13.3% (inactive)
COc1cccc(Oc2cnc(N)nc2-c2ccc(OC)cc2O)c1	664	-8.2% (inactive)	5.1% (inactive)	112	-111% (inactive)	87.8	-0.427 (inactive)	-5.9e-05 (inactive)	0.00372 (inactive)	23.8% (inactive)	38% (inactive)
CCC(=O)N1Cc2ccccc2-c2ccccc2C1=O	642	3% (inactive)	-14.4% (inactive)	98.3	11% (inactive)	126	-0.618 (inactive)	-1.2e-05 (inactive)	0.006 (inactive)	12.1% (inactive)	12.9% (inactive)
Cn1cccc1Cc1nnc(SCC(=O)NCc2ccc(F)cc2)n1-c1ccc(F)cc1	767	-7.4% (inactive)	20% (inactive)	139	-56.2% (inactive)	116	-0.579 (inactive)	8.6e-06 (inactive)	0.00663 (inactive)	-4.39% (inactive)	9.66% (inactive)
CCOC(=O)N1CCN(c2cc(=O)n(-c3cccc(Br)c3)c(=O)[nH]2)CC1	532	-10.1% (inactive)	0.9% (inactive)	55.8	-13.2% (inactive)	89.5	-0.564 (inactive)	-2e-05 (inactive)	0.00721 (inactive)	-10.2% (inactive)	15.4% (inactive)
CC1CN(C(=O)CSc2nnc(-c3ccncc3)n2-c2ccccc2)CC(C)O1 (stereo not drawn)	447	2.9% (inactive)	4% (inactive)	101	71.2% (active)	124	-0.605 (inactive)	5.9e-06 (inactive)	0.00638 (inactive)	20.7% (inactive)	24.3% (inactive)
